Assay results published in PubChem BioAssay AID504834 (National Center for Advancing Translational Sciences (NCATS), 2011).
Among all 320,000 compounds or so, about 22,000 (6.9%) were called active. Roughly 27% stayed inconclusive and do not appear here. Calls come from the whole dose curve; as a rule, active = well fitted inhibition curve with a large enough effect; inconclusive = small, poorly fitted or top-dose-only effect, or another doubt; inactive = no such curve, though single readings can be large or run the other way. What follows is part of a selection rich in actives, with near analogues and random picks from the rest. Entries that show only a call come without a potency.

test: Primary qHTS for delayed death inhibitors of the malarial parasite plastid, 96 hour incubation; conditions: P. falciparum luciferase reporter growth; series mostly up to 28.7 µM
Summary of the method: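 Plates of compound plus infected erythrocytes (2% hematocrit, 0.05% parasitemia final) incubate 96 hours, 37 C, 5% CO2. Detection reagent added; reduced luminescence from the parasites' luciferase reporter flags inhibition.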
Potency is the fitted concentration of half-maximal effect.

Row | Structure (SMILES) | Potency | activity change, negative = inhibition
1 | O=C(NCc1ccncc1)C1CCN(C(=O)c2cccc(Cl)c2)CC1 | inactive | 
2 | COc1cc(C(=O)OCC(=O)N(CC(C)C)C2CCS(=O)(=O)C2)ccc1OCC(C)C (stereo not drawn) | inactive | 
3 | COc1ccc(C(=O)N2CCCCC2C(=O)Nc2ccc(-n3nc(C)cc3C)cc2)o1 (stereo not drawn) | 10.4 µM (active) | 
4 | O=C(NC1CCCCC1)c1ccc(-c2ccc(Cl)cc2)o1 | inactive | 
5 | CNC1(c2nnnn2-c2c(C)cccc2C)CCOC(C)(C)C1 (stereo not drawn) | inactive | 
6 | Cc1ccc(-n2c(SCC(=O)NCCC3=CCCCC3)nc3n[nH]c(C)c3c2=N)cc1Cl | inactive | 
7 | COc1ccc(Cl)cc1NC(=O)CNc1ccccc1F | inactive | 
8 | Cc1cc(=O)n2[nH]c(-c3cccc(Cl)c3)cc2n1 | inactive | 
9 | Cc1[nH]n(-c2cccc(Cl)c2)c(=O)c1-c1ccc(Cl)cc1 | 0.415 µM (active) | 
10 | O=C(Nc1nnc(C2=COCCO2)o1)c1ccc([N+](=O)[O-])s1 | 11.7 µM (active) | 
11 | CCN(C(=O)c1ccc(Br)cc1)c1ccccc1 | inactive | 
12 | COc1ccc(CNC(=O)C(=O)NCC2OCCN2C(=O)c2ccc(OC)cc2)cc1 (stereo not drawn) | inactive | 
13 | O=C(Nc1cccc(F)c1)NC1CCCCCCC1 | inactive | 
14 | CC(=O)Nc1ccc(NC(=O)[C@@H](NC(=O)c2cccc(C)c2)C(C)C)cc1 | inactive | 
15 | OC(COc1cccc(OCC(O)CN2CCCC2)c1)CN1CCCC1 (stereo not drawn) | inactive | 
16 | Cc1cc(=O)oc2c(C)c(OCC(=O)N3CCN(Cc4ccc5c(c4)OCO5)CC3)ccc12 | inactive | 
17 | O=C(c1cc(-c2ccco2)nc2ccccc12)N(Cc1nnc(-c2ccc(Cl)cc2)o1)C1CC1 | 2.08 µM (active) | 
18 | COc1ccc(N2CCN(C(=O)CSc3ncnc4c3cnn4-c3ccc(OC)cc3)CC2)cc1 | inactive | 
19 | COc1cccc(NC(=O)COC(=O)/C=C/c2ccco2)c1 | inactive | 
20 | O=C(Cc1ccc(S(=O)(=O)N2CCOCC2)s1)N1CCN(c2ccc(C(F)(F)F)cc2[N+](=O)[O-])CC1 | 11.7 µM (active) | 
21 | Cc1cc([N+](=O)[O-])ccc1NC(=O)C1CCCO1 (stereo not drawn) | inactive | 
22 | Cn1cncc1COC(=O)c1ccc(Cl)cc1 | inactive | 
23 | CCn1nc(C)cc1C(=O)N1CCCC(C(=O)c2cccc(OC)c2)C1 (stereo not drawn) | inactive | 
24 | Cc1cccc(C(=O)OC(C)C(=O)NC2CCCc3ccccc32)c1O (stereo not drawn) | inactive | 
25 | Cc1ccc(S(=O)(=O)N(C)CC(=O)NCC(c2ccc(F)cc2)N2CCOCC2)cc1 (stereo not drawn) | 10.4 µM (active) | 
26 | Clc1cccc(-c2nc(NCC3CCCO3)c3ccccc3n2)c1 (stereo not drawn) |  | 37.3% [at 5.75 µM] (inactive)

Row | Structure (SMILES) | Potency | activity change, negative = inhibition
27 | CCCNC(=O)c1ccccc1NC(=O)CSCc1ccc(OC)cc1 | inactive | 
28 | CCOC(=O)C1(CCOc2ccccc2)CCN(C(=O)c2cncs2)CC1 | 9.28 µM (active) | 
29 | Fc1cccc(Cl)c1COc1ccc(-c2nnco2)cc1 | inactive | 
30 | CCN(CC(=O)NCc1ccco1)S(=O)(=O)c1ccc(F)cc1 | inactive | 
31 | CC(C)C[C@@H](COc1ccccc1)N1CCN(CC(C)C)CCC1=O | 11.7 µM (active) | 
32 | Cc1cc(C)c2c(-c3ccc(F)cc3)c(C#N)c(=O)n(C)c2n1 | inactive | 
33 | COc1ccc(C2CC(c3cccs3)=NN2C(=O)CSc2nnc(N)s2)cc1OC (stereo not drawn) | 10.4 µM (active) | 
34 | CN1/C(=C\C(=O)c2cccnc2Cl)C(C)(C)c2ccccc21 | inactive | 
35 | S=C(NCc1ccc(Cl)cc1)NC12CC3CC(CC(C3)C1)C2 | 11.7 µM (active) | 
36 | CCC(CC)c1nnc(NC(=O)C2=COCCO2)s1 | inactive | 
37 | CC(C)C(=O)Nc1ccc2c(c1)oc1ccccc12 | inactive | 
38 | COCCNc1ccc(-c2n[nH]c(=O)c3ccccc23)cc1[N+](=O)[O-] | inactive | 
39 | CC(=O)Oc1ccc2c(=O)oc(-c3ccc([N+](=O)[O-])cc3)nc2c1 | 2.33 µM (active) | 
40 | CCCc1cc(=O)[nH]c(SCC(=O)Nc2sc3c(c2C#N)CCCC3)n1 | inactive | 
41 | Cc1nc2ccccn2c(=O)c1NC(=O)c1cccs1 | inactive | 
42 | CC(C)(O)C#Cc1ccc(CN2CCC(CO)(CCc3ccccc3)CC2)cc1 | inactive | 
43 | Cc1c(CN2CCC(n3nccc3NC(=O)CCc3ccccc3)CC2)cnn1C | inactive | 
44 | COc1ccc(SC[C@H](Cc2ccccc2)N2CCN(CCc3ccccc3)CCC2=O)cc1 | 4.65 µM (active) | 
45 | Cc1sc2ncn(CC(=O)NCCCC(=O)N3CCN(c4ccccc4F)CC3)c(=O)c2c1C | inactive | 
46 | CCN(CC)Cc1c(C(=O)N/N=C/c2cccc(OCc3ccc(F)cc3)c2)nnn1-c1nonc1N | inactive | 
47 | CN1CCc2cc3c(cc2[C@H]1[C@@H]1OC(=O)c2c1ccc1c2OCO1)OCO3 | inactive | 
48 | O=C(COC(=O)c1ncc(Cl)c(Cl)c1Cl)NC1CCS(=O)(=O)C1 (stereo not drawn) | inactive | 
49 | O=C(Cc1c(F)cccc1Cl)N1CCN(C(=O)c2ccco2)CC1 | inactive | 
50 | CC(OC(=O)CCC(=O)c1ccccc1)C(=O)Nc1ccc(F)cc1 (stereo not drawn) | inactive | 
51 | COc1ccc(C(=O)NCC(=O)N/N=C/c2cccnc2)cc1 | inactive | 
52 | CCOC(=O)CSc1nc2ccc(C)cc2[nH]1 | 13.1 µM (active) | 

Row | Structure (SMILES) | Potency | activity change, negative = inhibition
53 | COc1cccc(N(CC(=O)NC2CCCC2)C(=O)Cn2nnc(-c3ccc(C)o3)n2)c1 | 11.7 µM (active) | 
54 | CCOc1cc(/C=C/c2nc3ccccc3c(=O)[nH]2)cc(Br)c1OC | inactive | 
55 | Cc1cccc(N2CCN(S(=O)(=O)c3ccc(-c4cc(C)no4)s3)CC2C)c1 (stereo not drawn) | inactive | 
56 | O=C(NNS(=O)(=O)Cc1ccccc1)c1ccc([N+](=O)[O-])cc1 | inactive | 
57 | O=C(CN1C(=O)NC2(CCCCC2)C1=O)NCCc1c[nH]c2ccccc12 | inactive | 
58 | CCCn1c(=O)c2c(C(F)(F)F)cc(-c3cccs3)nc2n(CCC)c1=O | inactive | 
59 | c1ccc(C2=Nc3cccc4cccc(c34)N2)cc1 | 11.7 µM (active) | 
60 | Cc1cccc(NC(=S)NCCc2ccc(Cl)cc2)c1C | inactive | 
61 | Cc1c(C(=O)N/N=C/c2ccccc2)[nH]c2c([N+](=O)[O-])cccc12 | inactive | 
62 | CC(=O)Nc1ccc(/C=N/Nc2ccc(C(=O)c3c(C)cc4ccccn34)cc2[N+](=O)[O-])cc1 | inactive | 
63 | Cn1c(-c2sccc2OCc2cccc(C(F)(F)F)c2)n[nH]c1=S | 14.7 µM (active) | 
64 | COC(=O)c1c(NC(=O)CN2CCN(S(=O)(=O)c3ccccc3[N+](=O)[O-])CC2)sc2c1CCC(C)C2 (stereo not drawn) | 9.28 µM (active) | 
65 | COc1ccc(CCNC(=O)c2ccco2)cc1 | 7.38 µM (active) | 
66 | Cc1ccc(OCC(=O)OC(C)CN(C)Cc2ccccc2)cc1 (stereo not drawn) | inactive | 
67 | CCOC(=O)C1CCCN(S(=O)(=O)c2ccc3c(c2)C(C)(C)C(=O)N3C)C1 (stereo not drawn) | inactive | 
68 | CCCn1nc(C(=O)N2CCCc3ccccc32)c2ccccc2c1=O | inactive | 
69 | C[C@H](NC(=O)[C@@H]1Cc2ccccc2CN1C(=O)OC(C)(C)C)C(=O)NC1CCCC1 | inactive | 
70 | Cc1cc(C)cc(Oc2c(C(F)(F)F)oc3cc(OCC(=O)O)ccc3c2=O)c1 | inactive | 
71 | O=C1COc2ccc(S(=O)(=O)Nc3ccc(OC(F)(F)F)cc3)cc2N1 | inactive | 
72 | CC(Oc1ccccc1)C(=O)Nc1c2c(nn1-c1ccccc1)CS(=O)C2 (stereo not drawn) | inactive | 
73 | COc1cc(Cl)c(C)cc1NC(=O)CSc1nnc(-c2ccco2)n1CC(C)C | 10.4 µM (active) | 
74 | Cc1c(NC(=O)c2c([N+](=O)[O-])cnn2C)c(=O)n(-c2ccccc2)n1C | inactive | 
75 | Cn1cc(S(=O)(=O)Nc2ccc(Cl)cc2Cl)c(=O)n(C)c1=O | inactive | 
76 | O=C(CCc1ccc(S(=O)(=O)N2CCOCC2)cc1)NN=C1CCCCCCC1 | inactive | 
77 | CCCc1nnc(SCC(=O)Nc2ccc(C(=O)OCC)cc2)o1 | 0.147 µM (active) | 
78 | O=C(Cc1ccccc1)Nc1cccc(NC(=O)c2ccccc2)c1 | inactive | 

Row | Structure (SMILES) | Potency | activity change, negative = inhibition
79 | O=S(=O)(Nc1ccc(-n2cnnn2)cc1)c1ccc(Cl)cc1 | inactive | 
80 | CCN1C(=NCC(C)C)N[C@@H](CCc2ccccc2)[C@H](C(=O)NCC(C)C)[C@H]1C | inactive | 
81 | COc1ccccc1NC(=O)C1CCN(C(=O)c2ccc(C(C)(C)C)cc2)CC1 | inactive | 
82 | COc1ccc(CNS(=O)(=O)c2ccc(NC(=O)N3CCCCC3)cc2)cc1 | inactive | 
83 | COc1cccc(C(=O)NNC(=O)c2ccccc2Br)c1 | inactive | 
84 | COc1ccc(C2(C)ON(c3ccccc3C(F)(F)F)C2=O)cc1 (stereo not drawn) | 2.62 µM (active) | 
85 | CC(=O)Nc1sc2c(c1C(c1cccc(F)c1)N1CCN(CCO)CC1)CCCC2 (stereo not drawn) | 7.38 µM (active) | 
86 | Cc1ccc(-c2nnc(Nc3ccc(C(=O)N(C)C)cc3)c3ccccc23)cc1S(N)(=O)=O | inactive | 
87 | CC1CCN(C(=O)Cn2nnnc2CN2CCOCC2)CC1 | inactive | 
88 | CC(C)C[C@H](NC(=O)[C@@H]1O[C@H]1C(=O)O)C(=O)NCCCCN=C(N)N | 3.29 µM (active) | 
89 | COc1ccc(CCNc2nc(-c3cccc(NC(C)=O)c3)cs2)cc1OC | inactive | 
90 | Cc1csc(=O)n1CCC(=O)OCC(=O)NNC(=O)c1ccc(Br)cc1 | inactive | 
91 | COc1ccc(-n2c(=O)[nH]c3cc(C(=O)NCCc4ccc(OC)c(OC)c4)ccc3c2=O)c(OC)c1 | inactive | 
92 | O=C(c1cccs1)N1CCN(Cc2ccc3c(c2)OCO3)CC1 | inactive | 
93 | Cc1nnc(NC(=O)Nc2ccc(Cl)c(Cl)c2)s1 | inactive | 
94 | COc1ccc(CNC(=O)CN2C(=O)NC3(CCCc4sccc43)C2=O)cc1 (stereo not drawn) | inactive | 
95 | O=C(NCc1cc(C(F)(F)F)cc(C(F)(F)F)c1)C1CC(c2cccc(F)c2)=NO1 (stereo not drawn) | inactive | 
96 | CCC(C)N(C)C1CCN(C(=S)Nc2ccc(OC)cc2)CC1 (stereo not drawn) | inactive | 
97 | O=S(=O)(c1cccs1)N1CCN(Cc2ccccc2)CC1 | inactive | 
98 | Cc1ccccc1C(OCC(O)CN1CCCCC1CCO)c1ccccc1 (stereo not drawn) | inactive | 
99 | CCCn1nc(Oc2nc(NC(C)C)nc(N(C)C)n2)ccc1=O | inactive | 
100 | Cc1ccc(S(=O)(=O)NCc2nc3ccccc3c(=O)n2N)cc1 | inactive | 
101 | Cc1c(C(=O)N2CCCc3ccccc32)sc2nc(-c3ccccc3)cn12 | inactive | 
102 | Cc1cc(C(=O)N/N=C\C(Br)=C\c2ccccc2)c(C)o1 | inactive | 
103 | CCCC(=O)Nc1ncnc2c1ncn2[C@@H]1O[C@@H]2OP(=O)(O)OC[C@H]2[C@H]1OC(=O)CCC | inactive | 
